# Measured values reported in PubChem BioAssay (NCI).
# Compounds without any hit were thinned out: in the full panel of roughly 83,000, 20% have a hit.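 Step 1: grow cells in 96-well plates. Step 2: add test compound at a single concentration. Step 3: incubate 48 h. Step 4: record percent growth.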 Unmarked numbers belong to inactive results. Active and inactive are the calls of the source. The calls were made as follows: active = growth percent below 10; inactive = the rest.
# System: HL-60(TB) leukemia
# Experiment: NCI-60 one-dose screen, 48 h (100 = growth as untreated, 0 = no growth, -100 = all killed)
# Settings: 10 µM unless noted
row,SMILES,growth
1,COC(=O)[C@H](Cc1cn(C)cn1)NC(=O)[C@H](C)NC(=O)Nc1cc(C(F)(F)F)cc(C(F)(F)F)c1,-70.4% [100 µM] (active)
2,CCCCC[C@H]1C/C=C2/C(=O)C=C[C@@H]2C/C=C\CCCC(=O)O1,4.48% (active)
3,O=C(N/N=C/c1ccncc1)c1ccccc1Nc1cccc(C(F)(F)F)c1,77.7%
4,CC(C)(C)CC(C)(C)n1nnnc1C(NC12CC3CC(CC(C3)C1)C2)c1ccccc1 (centres undefined),99.3%
5,CCOC(=O)c1cn2ncnc(Oc3ccc(NC(=O)NCCN(C)C)c(Cl)c3)c2c1C,98.6%
6,CCN1CCN(c2ccc(Nc3cc(-c4cccnc4Nc4c(Cl)c(OC)cc(OC)c4Cl)ncn3)cc2)CC1,56%
7,CC(=O)C(C(C)=O)C(c1ccccc1)C(C(C)=O)C(C)=O,98.5%
8,Cc1ccc(-n2nnc(C3=NCCc4c3[nH]c3ccc(Cl)cc43)c2C)cc1,39.4%
9,Cn1c(=O)c2[nH]c(C(O)C(O)C(O)C(O)CO)nc2n(C)c1=O (centres undefined),100%
10,NC(=Nc1ccccc1)SCCCSC(N)=Nc1ccccc1,82.6%
11,c1ccc2c(c1)CCCc1nnc3nc4ccccc4n3c1-2,34.2%
12,COc1ccc2c(c1)C(=O)/C(=C/c1ccc([N+](=O)[O-])s1)O2,-10.7% (active)
13,CCN1C(=O)N(CC)C2C1NN=c1s/c(=C\c3ccccc3Br)c(=O)n12 (centres undefined),-40.7% (active)
14,c1ccc([P+](CCC[P+](c2ccccc2)(c2ccccc2)c2ccccc2)(c2ccccc2)c2ccccc2)cc1,30.5%
